Screening results (PubChem BioAssay)
This is a sample that favours compounds with a hit; in the whole collection about 4% have one here.
ADAM10 inh – human ADAM10 inhibitors, primary screen, biochemical, QFRET, HTS | Disintegrin and metalloproteinase domain-containing protein 10 (Homo sapiens), O14672 | recombinant ADAM10, EDANS/DABCYL FRET peptide cleavage, 3 h | inhibition, % at 7 µM | hit rate 0.62% among 370,000 | AID 720582, 2013;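 active = inhibition above a per-campaign cutoff equal to the mean of compounds falling between control-based bounds plus 3 SD, cut at about 20% in these data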;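 note: 0% = DMSO wells while the 100% control is not disclosed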
aDG glyco act – activators of alpha-DG glycosylation, primary screen, uHTS, Pro5-aDG cells, AlphaScreen. alpha-DG glycosylation AlphaScreen (IIH6); 0% Pro5, 100% B10-LARGE cell signal. activation, % at 10 µM. hit rate 0.22% among 360,000;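 active = activation of at least 8% versus controls, or a plate z-score of at least 8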;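 note: Pro5 are CHO cells carrying HIG-tagged alpha-DG that lacks glycosylation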
GRIN3A LBD mod – binders of NR3A ligand-binding domain, primary screen, biophysical, differential scanning fluorimetry, uHTS | Glutamate receptor ionotropic, NMDA 3A (GRIN3A) ligand-binding domain | NR3A LBD differential scanning fluorimetry, Tm shift; 0% = protein alone, 100% = glycine-bound protein | Tm shift relative to glycine control, % at 25 µM | hit rate 2.5% among 340,000;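 active = melting temperature shift of at least 10% of the positive control shift, at one fixed dose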
ADAM17 inh – ADAM17 inhibitors, primary screen, biochemical, QFRET. hit rate 0.83% among 370,000. inhibition, % at 6.95 µM. recombinant ADAM17, EDANS/DABCYL FRET peptide cleavage. Disintegrin and metalloproteinase domain-containing protein 17 (Homo sapiens), P78536;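 active = inhibition above the mean of compounds lying between control limits plus 3 SD, set per campaign, cut at about 8.5% in these data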;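 note: 0% = DMSO-only wells as the low control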
FAS TE block – FAS thioesterase domain inhibitors, primary screen, biochemical, fluorescence intensity, uHTS. inhibition, % at 15 µM. Fatty acid synthase (Homo sapiens), P49327. hit rate 0.67% among 360,000. recombinant FAS-TE, OMFH fluorogenic substrate, fluorescence endpoint. AID 602261, 2012;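 active = compounds whose normalised, plate-corrected inhibition of enzyme fluorescence in the single-dose primary screen is 50% or more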;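 note: 0% = DMSO with enzyme and 100% = substrate without enzyme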
Target sequence (P49327 whole entry, looked up, the tested form may be a part): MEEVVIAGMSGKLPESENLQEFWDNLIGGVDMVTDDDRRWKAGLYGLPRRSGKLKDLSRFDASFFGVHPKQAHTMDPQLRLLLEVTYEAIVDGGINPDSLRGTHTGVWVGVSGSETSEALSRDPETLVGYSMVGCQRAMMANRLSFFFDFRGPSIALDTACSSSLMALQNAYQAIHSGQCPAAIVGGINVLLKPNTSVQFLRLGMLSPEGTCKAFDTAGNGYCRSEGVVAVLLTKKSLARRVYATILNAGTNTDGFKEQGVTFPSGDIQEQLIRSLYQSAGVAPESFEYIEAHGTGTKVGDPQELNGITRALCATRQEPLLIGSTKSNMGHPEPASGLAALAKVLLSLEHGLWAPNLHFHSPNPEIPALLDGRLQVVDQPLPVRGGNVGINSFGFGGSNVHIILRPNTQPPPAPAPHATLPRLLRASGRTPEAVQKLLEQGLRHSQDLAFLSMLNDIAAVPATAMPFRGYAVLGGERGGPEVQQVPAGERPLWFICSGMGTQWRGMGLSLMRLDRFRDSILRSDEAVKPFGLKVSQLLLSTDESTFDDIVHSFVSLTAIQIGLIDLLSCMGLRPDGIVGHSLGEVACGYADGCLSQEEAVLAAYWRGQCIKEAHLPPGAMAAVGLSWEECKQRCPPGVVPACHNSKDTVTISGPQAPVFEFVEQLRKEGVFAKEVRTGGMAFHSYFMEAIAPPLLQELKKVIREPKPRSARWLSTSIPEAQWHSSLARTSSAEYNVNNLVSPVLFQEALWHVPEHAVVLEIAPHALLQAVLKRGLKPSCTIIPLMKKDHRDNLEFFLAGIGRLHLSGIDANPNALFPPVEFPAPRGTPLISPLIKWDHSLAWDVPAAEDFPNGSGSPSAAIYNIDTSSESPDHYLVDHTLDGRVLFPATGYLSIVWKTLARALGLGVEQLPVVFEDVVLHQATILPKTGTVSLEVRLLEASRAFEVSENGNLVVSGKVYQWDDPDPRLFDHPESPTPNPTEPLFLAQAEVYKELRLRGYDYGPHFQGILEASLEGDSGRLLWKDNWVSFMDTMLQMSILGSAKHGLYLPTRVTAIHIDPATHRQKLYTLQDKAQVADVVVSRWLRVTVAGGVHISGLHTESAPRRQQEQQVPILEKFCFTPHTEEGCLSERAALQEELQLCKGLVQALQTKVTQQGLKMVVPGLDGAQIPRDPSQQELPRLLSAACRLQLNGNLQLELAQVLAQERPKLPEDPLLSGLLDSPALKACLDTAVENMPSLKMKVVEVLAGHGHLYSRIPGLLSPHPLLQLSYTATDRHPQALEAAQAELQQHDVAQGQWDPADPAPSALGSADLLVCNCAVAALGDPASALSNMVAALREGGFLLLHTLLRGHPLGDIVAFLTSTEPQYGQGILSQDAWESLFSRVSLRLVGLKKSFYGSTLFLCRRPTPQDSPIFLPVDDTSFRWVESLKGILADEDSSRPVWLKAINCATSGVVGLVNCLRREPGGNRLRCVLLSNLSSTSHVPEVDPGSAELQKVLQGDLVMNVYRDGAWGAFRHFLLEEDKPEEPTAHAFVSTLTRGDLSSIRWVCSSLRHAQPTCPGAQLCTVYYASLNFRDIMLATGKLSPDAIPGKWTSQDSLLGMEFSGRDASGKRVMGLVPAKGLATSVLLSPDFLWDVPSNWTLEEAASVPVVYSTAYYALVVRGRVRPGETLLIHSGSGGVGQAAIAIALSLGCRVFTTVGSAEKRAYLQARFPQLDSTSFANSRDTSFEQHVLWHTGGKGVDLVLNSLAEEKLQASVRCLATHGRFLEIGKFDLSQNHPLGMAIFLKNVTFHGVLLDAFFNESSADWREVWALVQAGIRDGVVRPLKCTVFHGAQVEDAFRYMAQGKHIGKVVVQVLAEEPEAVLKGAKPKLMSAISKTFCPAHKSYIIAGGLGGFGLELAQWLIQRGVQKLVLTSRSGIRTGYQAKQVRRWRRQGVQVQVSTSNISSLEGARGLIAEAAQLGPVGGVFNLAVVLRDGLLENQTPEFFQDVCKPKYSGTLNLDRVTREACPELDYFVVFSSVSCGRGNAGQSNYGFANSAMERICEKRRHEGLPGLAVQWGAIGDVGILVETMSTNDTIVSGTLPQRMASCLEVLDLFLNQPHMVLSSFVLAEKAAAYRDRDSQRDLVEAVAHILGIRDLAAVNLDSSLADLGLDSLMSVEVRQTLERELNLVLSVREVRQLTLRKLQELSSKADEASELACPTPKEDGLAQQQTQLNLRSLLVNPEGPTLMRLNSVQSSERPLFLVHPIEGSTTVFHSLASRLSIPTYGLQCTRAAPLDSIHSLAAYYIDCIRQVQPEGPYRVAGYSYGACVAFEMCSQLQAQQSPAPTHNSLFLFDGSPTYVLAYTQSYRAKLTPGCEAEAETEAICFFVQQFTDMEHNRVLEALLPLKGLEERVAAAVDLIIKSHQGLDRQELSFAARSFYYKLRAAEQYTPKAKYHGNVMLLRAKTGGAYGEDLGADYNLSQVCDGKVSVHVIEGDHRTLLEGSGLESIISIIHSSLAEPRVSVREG
* = called active by the depositor; i = inactive; . = no result given.

SMILES | ADAM10 inh | aDG glyco act | GRIN3A LBD mod | ADAM17 inh | FAS TE block
COc1ccc(NC(=O)c2ccc(NC(=O)CSc3nc(N)cc(=O)[nH]3)cc2)cc1 | -64 | 0 | 11* | -27 | -3
O=[N+]([O-])c1ccc(Cl)c(CN2CCC(O)CC2)c1 | 3 | 1 | 2 | -2 | -4
Cc1ccc(NC(=S)c2nc3ccccc3[nH]2)c(C)c1 | 6 | 0 | -6 | 8.9* | 4
CC1CCCN(S(=O)(=O)c2ccc(C(=O)Nc3ccccc3-c3nc4ccccc4[nH]3)cc2)C1 (configuration not stated) | 3 | 0 | 34* | -3 | 18
Cc1nc(NC(=O)CSc2ccc(-c3nc4ccccc4[nH]3)cn2)sc1C | -36 | 1 | 20* | -13 | 0
COc1ccc(OCCNS(=O)(=O)c2cccc([N+](=O)[O-])c2)cc1 | -3 | 0 | 1 | -1 | 10
O=C(Nc1nc2ccc(Cl)cc2s1)c1ccc(N2CCCCC2)c([N+](=O)[O-])c1 | -7 | 0 | 15* | -8 | -4
Cc1cc(NC(=O)COC(=O)C2CC(=O)N(c3ccc(C)c(Cl)c3)C2)no1 (configuration not stated) | -6 | 0 | 21* | -3 | -2
O=C(Nc1ccc2nn(-c3ccccc3)nc2c1)c1ccc2c(c1)OCCO2 | -139 | 1 | 21* | -52 | 15
CSc1nc(-c2ccc(Cl)cc2)c(C#N)c(=O)[nH]1 | -1 | 0 | 38* | -2 | -3
COc1ccc(-n2c(=S)[nH]c3cc(C(=O)Nc4ccc(C)c(F)c4)ccc3c2=O)c(OC)c1 | 8 | 0 | 13* | 8 | 16
CCN(CC)C(=O)C1CCCN(c2ccc([N+](=O)[O-])cc2/C=N/NC(=O)c2ccc([N+](=O)[O-])cc2)C1 (configuration not stated) | -18 | 0 | -5 | -1 | 44
CCC(=O)Nc1ccc(C(=O)N/N=C/c2ccc([N+](=O)[O-])cc2)cc1 | 8 | 0 | 16* | -1 | -4
CCCN(CCC)c1nc(C#N)nc(N(CCC)CCC)n1 | 3 | 0 | -1 | -2 | 17
COc1cc(-c2nnc(SCc3cccnc3)n2C)cc(OC)c1O | -2 | 0 | -3 | 1 | -7
CC(=O)Nc1ccc(NC(=O)CCC(=O)OCC(=O)c2ccc(C)c([N+](=O)[O-])c2)cc1 | -2 | 0 | -36 | -1 | 1
CC(OC(=O)c1cc(Br)ccc1O)C(=O)Nc1ccc(S(=O)(=O)N2CCCC2)cc1 (configuration not stated) | 5 | 0 | 11* | 1 | 24
COc1ccc(N2CSC3=C(C#N)C(c4cccs4)CC(=O)N3C2)cc1 (configuration not stated) | 4 | 0 | 19* | -3 | -12
Cc1cccc(N(CC(=O)NCc2ccccc2)C(=O)CCC(=O)Nc2nccs2)c1 | -5 | 0 | -1 | 0 | 1
O=C(O)c1ccc(NC(=O)c2cccc(S(=O)(=O)Nc3ccc(C(=O)O)cc3)c2)cc1 | -6 | 0 | -1 | -5 | -6
CCOC(=O)C1=C(c2ccccc2)NC(=S)NC1c1cccc([N+](=O)[O-])c1 (configuration not stated) | -6 | 0 | 14* | 3 | 4
CSc1cccc(NC(=O)CNS(=O)(=O)c2ccccc2)c1 | -24 | 0 | 0 | -4 | 0
Cc1ccc(C)c(N2CCN(C(=O)C3CCN(c4nnc(N5CCCC5=O)s4)CC3)CC2)c1 | -1 | 1 | 2 | 3 | -2
COCCCn1c(SCc2cccc(C(F)(F)F)c2)nc2cc(OC)c(OC)cc2c1=N | 3 | 0 | 10* | 4 | 38
FC(F)Sc1nc(-c2ccccc2)c(-c2ccccc2)n1C(F)F | 4 | 0 | 18* | 1 | 24
SMILES | ADAM10 inh | aDG glyco act | GRIN3A LBD mod | ADAM17 inh | FAS TE block
COc1cccc(/C=N/NC(=O)N/N=C/c2cccc(OC)c2O)c1O | 6 | 0 | 35* | 0 | 2
CC(C)(C)CC(C)(C)NC(=S)Nc1ccc(S(=O)(=O)N2CCOCC2)cc1 | 7 | 1 | 22* | 4 | 31
CN(Cc1ccc(OCC(O)CN(C)Cc2ccccc2)cc1)Cc1nccn1C (configuration not stated) | -1 | 0 | 0 | -2 | -5
COc1ccc(Cl)c2sc(N(Cc3cccnc3)C(C)=O)nc12 | 5 | 0 | -8 | -3 | 0
CC(=O)Nc1ccc(C(=O)Nc2ccc(S(=O)(=O)N3CCOCC3)cc2)cc1 | -8 | 0 | 31* | 1 | -3
CC(C)(C)NC(=O)C(c1ccc(OCC(N)=O)cc1)N(C(=O)c1cccnc1)C1CC1 (configuration not stated) | 2 | 1 | 1 | -1 | -4
C[C@H](NC(=O)c1nc[nH]c1C(=O)N[C@H](C)c1ccccc1)C(=O)OC(C)(C)C | 10 | 0 | -1 | 4 | 0
O=C(Nc1ccc(N2CCCC2)cc1)c1cc(Cl)ccc1Cl | -1 | 0 | -3 | 1 | -18
CCn1c(SCC(=O)Nc2ccc(C(C)=O)cc2)nc2c([nH]c3ccccc32)c1=O | -7 | 0 | 14* | 2 | 1
Cc1ccc(S(=O)(=O)N(C)C)cc1NC(=O)COC(=O)C1CCCC1 | -10 | 0 | 21* | -7 | -7
NC(=O)CSc1nccn1Cc1ccccc1 | -5 | 0 | -1 | -1 | -3
COc1ccc(CNC(=O)C2=CC(c3ccc(OC)cc3)=NS(=O)(=O)N2C)cc1 | -3 | 0 | -10 | 4 | 29
CCOc1ccc(CN2CCNC(=O)C2CC(=O)NCCN2CCOC2=O)cc1 (configuration not stated) | -13 | 0 | 16* | -7 | 2
COC(=O)CCC/C=C1/SCC(NC(=O)c2ccccc2)C1O (configuration not stated) | -8 | 0 | -11 | 1 | -9
COc1ccc(Cn2cnc3c4cc(F)ccc4n(C)c3c2=O)cc1 | -13 | 0 | 15* | -6 | -2
COc1ccc(CN2CCCC(C(=O)N3CCCC3)C2)cc1 (configuration not stated) | -7 | 0 | 2 | -2 | -10
CCOC(=O)C1CCN(Cc2cnc(Oc3ccc(N)cc3)s2)CC1 | 4 | 0 | -3 | -1 | -6
Cc1ccc(NC(=O)O/N=C/c2ccc(N(C)C)cc2)cc1 | -21 | 0 | 19* | -11 | 16
CC[C@@H]1C(c2ccccc2)=NN(c2ccc(Br)cc2)[C@H]1C(=O)N1CCOC1=O | -249 | 0 | 9 | -67 | 29
Cc1ccc(C(=O)N2CCN(c3ccc(NC(=O)c4cc(C)cc(C)c4)cc3)CC2)cc1 | -5 | 0 | 13* | 1 | -5
CC(C)(C)C(=O)/C=C/c1ccc(Oc2ccccc2)cc1 | 11 | 0 | 10* | 0 | 12
COc1ccc(NC(=O)N2CCCC(c3nc(-c4ccc(C(C)C)cc4)no3)C2)cc1 (configuration not stated) | 25* | 2 | -8 | 11* | 26
CCOC(=O)c1cc(=O)[nH]c2ccccc12 | -78 | 0 | -1 | -34 | -4
CCc1ccc(C(=O)OCC(=O)NC2CCCC2)cc1 | -7 | 0 | -1 | -2 | 2
